Common to all, as to experiment: NCI-60 one-dose screen, 48 h (100 = growth as untreated, 0 = no growth, -100 = all killed)
One test relates to NCI-H226 lung. The following applies: 10 µM.
In a further test the test system is NCI-H322M lung. The following applies: 10 µM.
Another test has as its system HOP-62 NSCLC. The note with it: 10 µM.
The next test deals with NCI-H460 lung. The following applies: 10 µM.
A further test concerns A549/ATCC NSCLC. The note with it: 10 µM.
A further test has as its system COLO 205 colon. The following applies: 10 µM.
A further test deals with DU-145 prostate. The following applies: 10 µM.
The subject of the next test is SF-268 CNS. The note with it: 10 µM.
The test system of another test is SF-295 CNS. The following applies: 10 µM.
The next test deals with SF-539 CNS. The note with it: 10 µM.
For another test, the system named is HCT-15 colon. The following applies: 10 µM.
The next test has as its system HT29 colon. The following applies: 10 µM.
For the next test, the system named is SNB-75 CNS. The following applies: 10 µM.
The test system of a further test is SNB-19 CNS. The following applies: 10 µM.
For a further test, the system named is U251 CNS. The following applies: 10 µM.
In the next test the test system is PC-3 prostate. The note with it: 10 µM.
For a further test, the system named is EKVX NSCLC. The note with it: 10 µM.
The test system of another test is UO-31 renal. The following applies: 10 µM.
Another test deals with ACHN renal. The following applies: 10 µM.
A further test concerns HL-60(TB) leukemia. The following applies: 10 µM unless noted.

Structures are written as SMILES. This is part of a sample that, as a whole, favours compounds with a hit. Of some 83,000 tested, about 20% had one in any assay.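 Compound tested at a single concentration for 48 hours in 96-well plates; a percent growth value below 10 was scored as active.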 Values without a mark were called inactive. The source made the active and inactive calls.

With `C=C1[C@@H](C)C2[C@H](Cc3ccccc3)NC(=O)[C@]23[C@H](OC(C)=O)/C=C/[C@@](C)(O)C(=O)[C@@H](C)C/C=C/[C@H]3[C@@H]1O` (some centres undefined), the growth in the test on NCI-H226 lung is 53.4%; in the test with NCI-H322M lung, 87.9%; with HOP-62 NSCLC, 9.38% (active); in the test on NCI-H460 lung, 26.3%; in the test with A549/ATCC NSCLC, 22.7%; in the test with COLO 205 colon, 35%. The growth in the test with DU-145 prostate was 48%; with SF-268 CNS it was 34.5%; with SF-295 CNS, 51.4%; with SF-539 CNS, 24%; with HCT-15 colon, 45.8%; in the test on HT29 colon it was 11.8%. Besides, the growth in the test on SNB-75 CNS was -10.7% (active); in the test with SNB-19 CNS, 50.4%; in the test on U251 CNS, 29.1%; with PC-3 prostate, 69.4%; with EKVX NSCLC it was 50.5%; with UO-31 renal it was -14.6% (active). Further, the growth is 41.9% with ACHN renal and 31.7% with HL-60(TB) leukemia.

On to `CC1=C[C@H]2O[C@@H]3C[C@@H](O)[C@](C)([C@@]2(C)CC1)[C@@]31CO1`, for which the growth is 29.9% in the test on NCI-H226 lung; 24.9% with NCI-H322M lung; 15.7% with HOP-62 NSCLC; 13.2% in the test on NCI-H460 lung; 16.2% with A549/ATCC NSCLC; 3.33% (active) with COLO 205 colon. In addition, the growth with DU-145 prostate was 19.4%; in the test on SF-268 CNS, 29.3%; with SF-295 CNS it was 27.2%; with SF-539 CNS it was 23.9%; in the test with HCT-15 colon, 20.8%; in the test with HT29 colon it was 11.4%. Further, the growth in the test with SNB-75 CNS is 28.7%; with SNB-19 CNS, 18.9%; in the test with U251 CNS, 15.4%; in the test on PC-3 prostate it was 31.5%; in the test on EKVX NSCLC it was 38.3%; in the test with UO-31 renal, 16.7%. In the test on ACHN renal, the growth is 22.2%.

For `N#Cc1nc(-c2ccccc2)oc1N1CCC(S(=O)(=O)F)CC1`, the growth in the test on NCI-H226 lung is 98.4%; in the test with NCI-H322M lung, 115%; in the test on HOP-62 NSCLC, 95.9%; in the test with NCI-H460 lung, 106%; in the test with A549/ATCC NSCLC it was 102%; in the test on COLO 205 colon, 114%. For the same compound, the growth in the test on DU-145 prostate was 101%; in the test with SF-268 CNS, 92.3%; with SF-295 CNS, 100%; in the test with SF-539 CNS, 91.1%; in the test with HCT-15 colon it was 103%; in the test on HT29 colon, 102%. Moreover, the growth in the test with SNB-75 CNS is 102%; in the test with SNB-19 CNS, 98.6%; in the test with U251 CNS, 98.6%; in the test with PC-3 prostate, 99.3%; in the test with EKVX NSCLC, 103%; in the test on UO-31 renal, 86.7%. Moreover, the growth with ACHN renal is 94.6%; in the test on HL-60(TB) leukemia it was 98.6%.

For the compound `CC1=C[C@H]2O[C@@H]3C[C@H]4OC(=O)/C=C\C=C\[C@H]([C@@H](C)O)OCC[C@@H](C)[C@H](O)C(=O)OC[C@@]2(CC1)[C@]4(C)[C@]31CO1`, the growth with NCI-H226 lung is -50.5% (active); with NCI-H322M lung it was -19.5% (active); in the test on HOP-62 NSCLC, -34.5% (active); with NCI-H460 lung, -5.9% (active); in the test on A549/ATCC NSCLC it was -21.1% (active); in the test on COLO 205 colon, -57.8% (active). For the same compound, the growth is -18.4% (active) in the test with DU-145 prostate; -0.597% (active) with SF-268 CNS; -38.8% (active) in the test on SF-295 CNS; -36.5% (active) in the test on SF-539 CNS; -7.55% (active) with HCT-15 colon; -27.8% (active) in the test on HT29 colon. Moreover, the growth is -48.3% (active) in the test on SNB-75 CNS; -14.3% (active) in the test on SNB-19 CNS; -20.4% (active) with U251 CNS; -22.9% (active) in the test with PC-3 prostate; -28.5% (active) in the test with EKVX NSCLC; -33.6% (active) with UO-31 renal. Further, the growth with ACHN renal is -13.6% (active); with HL-60(TB) leukemia, -50.3% (active).

In the case of `CC1=C(CN(O)C(N)=O)C2=C(C)C3(CC3)[C@@](C)(O)C(=O)C2=C1`, the growth with NCI-H226 lung was -46.8% (active); with NCI-H322M lung, 5.16% (active); in the test with HOP-62 NSCLC, -9% (active); in the test on NCI-H460 lung, -11.2% (active); with A549/ATCC NSCLC, -8.35% (active); with COLO 205 colon, -35.9% (active). The growth with DU-145 prostate is -2.79% (active); with SF-268 CNS, -14.7% (active); in the test with SF-295 CNS, -11.4% (active); in the test on SF-539 CNS, -46.1% (active); in the test on HCT-15 colon, 0.564% (active); with HT29 colon it was 0.349% (active). The growth was -52.8% (active) in the test on SNB-75 CNS; 16.2% with SNB-19 CNS; 4.97% (active) in the test on U251 CNS; 2.36% (active) in the test with PC-3 prostate; -24.1% (active) with EKVX NSCLC; -31.8% (active) with UO-31 renal. Besides, the growth with ACHN renal was -14.4% (active); in the test on HL-60(TB) leukemia it was -28.2% (active).

As to `O=C(CCCc1ccc(N(CCCl)CCCl)cc1)OCc1ccccc1`, the growth in the test on NCI-H226 lung was 90.3%; in the test on NCI-H322M lung it was 103%; in the test on HOP-62 NSCLC it was 84.2%; in the test on NCI-H460 lung, 53.1%; with A549/ATCC NSCLC, 78.9%; with COLO 205 colon, 98%. In addition, the growth in the test with DU-145 prostate is 96.7%; in the test with SF-268 CNS, 80.4%; in the test with SF-295 CNS, 87.7%; in the test with SF-539 CNS, 85.2%; with HCT-15 colon, 88.6%; in the test with HT29 colon it was 95.8%. The growth is 84.9% with SNB-75 CNS; 95.9% with SNB-19 CNS; 89.2% in the test on U251 CNS; 83.2% in the test on PC-3 prostate; 101% with EKVX NSCLC; 83.6% in the test with UO-31 renal. Moreover, the results for the growth in the test with ACHN renal and with HL-60(TB) leukemia were 50.6% and 68.7%, respectively.

Regarding `N#Cc1c(-n2c(Br)c(Br)c3cc(Br)ccc32)[nH]c2c(Br)cc(Br)cc12`, the growth was -20.5% (active) in the test with NCI-H226 lung; 0.977% (active) in the test with NCI-H322M lung; -50.9% (active) in the test with HOP-62 NSCLC; -2.03% (active) in the test on NCI-H460 lung; 10.3% in the test with A549/ATCC NSCLC; -89.6% (active) in the test with COLO 205 colon. The growth was 17% in the test with DU-145 prostate; 9.61% (active) with SF-268 CNS; -67% (active) with SF-295 CNS; 6.25% (active) in the test on SF-539 CNS; -27% (active) in the test on HCT-15 colon; -15.1% (active) with HT29 colon. Moreover, the growth is -9.71% (active) with SNB-75 CNS; 15% in the test on SNB-19 CNS; 2.86% (active) with U251 CNS; -8.16% (active) in the test on PC-3 prostate; 3.62% (active) in the test on EKVX NSCLC; 1.66% (active) with UO-31 renal. For the same compound, the growth in the test on ACHN renal was 1.41% (active); with HL-60(TB) leukemia it was 1.07% (active).
